About 3,300 (8.5%) of roughly 39,000 compounds were called active. The full list was thinned out, with actives kept by preference.
Each molecule was assayed on HepG2 (assay: cytotoxicity call (relative viability < 0.9)). Settings: 10 µM.

| SMILES | cytotoxicity call |
| --- | --- |
| Cc1noc(C)c1NC(=O)N(C)C[C@@H]1OCCCC[C@H](C)Oc2ccc(NC(=O)NC3CCCCC3)cc2C(=O)N([C@@H](C)CO)C[C@@H]1C | inactive |
| C[C@H](CO)N1C[C@H](C)[C@@H](CN(C)Cc2ccc(C(F)(F)F)cc2)Oc2ccc(NS(=O)(=O)c3ccc(Cl)cc3)cc2C1=O | active |
| O=C(C[C@H]1C[C@H]2c3cc(NC(=O)c4ccc5c(c4)OCO5)ccc3O[C@H]2[C@H](CO)O1)NCc1cccnc1 | inactive |
| C[C@@H]1CN([C@H](C)CO)C(=O)Cc2cc(NC(=O)Nc3cccc4ccccc34)ccc2O[C@H]1CN(C)Cc1ccc(C(F)(F)F)cc1 | inactive |
| COc1ccc(S(=O)(=O)Nc2ccc3c(c2)CC(=O)N([C@H](C)CO)C[C@@H](C)[C@H](CN(C)S(=O)(=O)c2cccs2)O3)cc1 | inactive |
| Cc1noc(C)c1S(=O)(=O)N(C)C[C@H]1Oc2ccc(NC(=O)CCN3CCOCC3)cc2CC(=O)N([C@@H](C)CO)C[C@H]1C | inactive |
| C[C@@H]1CN([C@@H](C)CO)C(=O)c2cccc(NC(=O)CCCCCC(=O)Nc3ccccc3N)c2O[C@H]1CN(C)Cc1ccc(Cl)c(Cl)c1 | inactive |
| C[C@@H]1CN([C@H](C)CO)C(=O)Cc2cc(NC(=O)CCCCCC(=O)Nc3ccccc3N)ccc2O[C@@H]1CN(C)CC1CCCCC1 | inactive |
| C[C@@H]1CN([C@@H](C)CO)C(=O)c2cc(NS(=O)(=O)c3cccs3)ccc2O[C@H]1CN(C)Cc1ccncc1 | inactive |
| COc1ccc(S(=O)(=O)Nc2ccc3c(c2)C(=O)N([C@H](C)CO)C[C@H](C)[C@H](CN(C)C(=O)Nc2ccc(F)cc2)OCCCC[C@@H](C)O3)cc1 | inactive |
| c1ccc2c(c1)Cc1cccnc1-2 | inactive |
| CC(C)NC(=O)N(C)C[C@H]1OCCCC[C@@H](C)Oc2ccc(NC(=O)Nc3cccc4ccccc34)cc2C(=O)N([C@H](C)CO)C[C@@H]1C | inactive |
| C[C@H]1CN([C@@H](C)CO)C(=O)Cc2cc(NC(=O)CCCCCC(=O)Nc3ccccc3N)ccc2O[C@H]1CN(C)Cc1ccccc1 | inactive |
| C[C@H]1CN([C@@H](C)CO)C(=O)c2cc(NC(=O)NC3CCCCC3)ccc2O[C@H]1CN(C)C(=O)Nc1ccc(C(F)(F)F)cc1 | inactive |
| C[C@@H]1CCCCO[C@@H](CN(C)Cc2ccc(Cl)c(Cl)c2)[C@@H](C)CN([C@@H](C)CO)C(=O)c2cc(NS(=O)(=O)c3ccc(F)cc3)ccc2O1 | inactive |
| C[C@H](CO)N1C[C@H](C)[C@@H](CN(C)Cc2ccc(C(=O)Nc3ccccc3N)cc2)Oc2c(NC(=O)c3nc4ccccc4s3)cccc2C1=O | active |
| C[C@H](CO)N1C[C@H](C)[C@H](CN(C)Cc2ccc(Cl)c(Cl)c2)OCCCC[C@H](C)Oc2ccc(NC(=O)Nc3ccc(C(F)(F)F)cc3)cc2C1=O | active |
| COc1ccc(C(=O)Nc2ccc3c(c2)C(=O)N(C)[C@@H]2CC[C@H](CC(=O)NCC4CC4)O[C@@H]2CO3)cc1 | active |
| C[C@@H]1CN([C@@H](C)CO)C(=O)Cc2cc(NC(=O)Nc3ccc(C(F)(F)F)cc3)ccc2O[C@@H]1CN(C)C(=O)NC1CCCCC1 | active |
| COc1cccc(C#Cc2ccc([C@@H]3[C@H](CO)N4C(=O)CN(S(=O)(=O)c5ccccc5C)C[C@@H]34)cc2)c1 | inactive |
| C[C@@H]1CN([C@H](C)CO)C(=O)c2cccc(NS(=O)(=O)c3ccc(F)cc3)c2O[C@H]1CN(C)C(=O)Nc1cccc2ccccc12 | inactive |
| O=C(O)c1ccnc(C(=O)O)c1 | inactive |
